Pf growth 96h = P. falciparum growth inhibition at 96 hours; P. falciparum luciferase reporter growth, 96 h; Potency, µM (top dose mostly 28.7 µM), without a hit: top-dose activity change, negative = inhibition, hits mostly inhibitors; 320,000 tested, 6.9% active; AID 504834; further: potency means the concentration at half of the fitted maximal effect; on the % scale 0 is the no-effect control and ±100 the full control effect
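Plates of compound plus infected erythrocytes (2% hematocrit, 0.05% parasitemia final) incubate 96 hours, 37 C, 5% CO2. Detection reagent added; reduced luminescence from the parasites' luciferase reporter flags inhibition.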
Pf growth 48h = P. falciparum growth inhibition at 48 hours (one generation). 310,000 tested, 5.9% active. Potency, µM (series often up to 28.7 µM), without a hit: at the top dose activity change, negative = inhibition, hits mostly inhibitors. P. falciparum luciferase growth in erythrocytes, 48 h; further: potency means the concentration at half of the fitted maximal effect; on the % scale 0 is the no-effect control and ±100 the full control effect
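In quantitative HTS format, infected erythrocytes bearing luciferase-reporter parasites were treated for a single generation at 37 C. Luminescence after adding detection reagent served as the growth measure.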
HCV inhibitor = HCV inhibition; 340,000 tested, 3.4% active; Potency, µM (top dose mostly 41.8 µM), for the others: at the highest dose activity change, negative = inhibition, hits mostly inhibitors; AID 651820; Huh7.5.1 HCVcc-Cre infection, luciferase reporter, 44 h; further: potency means the concentration at half of the fitted maximal effect; on the % scale 0 is the no-effect control and ±100 the full control effect
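Cells (1,000/well) were plated 4 h before compound, then infected with HCVcc-Cre virus (~0.5 moi). After 44 h further culture, infection was read as luciferase luminescence following a 15 min substrate incubation at room temperature.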
Cycloheximide cs = counter-screen for Shiga toxin inhibitors: cycloheximide protein synthesis inhibition; cell reporter, cycloheximide protein synthesis inhibition counterscreen; max response, %; 300,000 tested, 12% active; in the data active means max response mostly above about 13%, no sharp cut-off; inactive means mostly below about 14%; further: read at 38.3 µM for the half of the compounds with a filed dose; 0% is about no effect
AMA1 RON2 block = disrupts binding of P. falciparum AMA1 to RON2. 360,000 tested, 0.2% active. Potency, µM (titrated, usually from 58.2 µM), inactives show at the top dose activity change, negative = inhibition, usual class: inhibitors. AlphaScreen AMA1-biotinylated RON2 peptide binding;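 further: potency means the concentration at half of the fitted maximal effect; 0% = vehicle wells and -100% = peptide control; nearly all actives have a fitted effect of over 45% in size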
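AMA1 (3D7) with his tag at 25 nM final met compounds first, then biotinylated RON2 peptide at 25 nM; detection used donor plus acceptor beads, 10 µg/mL apiece, read by AlphaScreen after 30 min at room temperature.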
Shiga toxin inh = inhibitors of Shiga toxin in Vero cells; 290,000 tested, 9.2% active; AID 2315; inhibition, % at 38.7 µM; Vero cells, Shiga toxin protein synthesis inhibition reporter; in the data active means inhibition mostly above about 28%, no sharp cut-off; inactive means mostly below about 43%; further: 0% is about no effect
The depositor's hits bear a star. Only some compounds are listed: those with a hit (about 21% of all), similar ones and a draw of the others. Unless noted, the call rests on the fitted dose curve; in most records, active means well fitted curve in the direction sought with a large enough effect; inconclusive means small, poorly fitted or top-dose-only effect, or another doubt; inactive means no such curve, though single readings can be large; an effect the other way counts as inactive or inconclusive.

For COc1ccc(N2CCN(C(=O)C3CCN(C(=O)c4cccc(Cl)c4)CC3)CC2)cc1 the results were Pf growth 96h 7%, Pf growth 48h -22%, HCV inhibitor inconclusive, Cycloheximide cs -3, AMA1 RON2 block -5% and Shiga toxin inh -10.
CCOC(=O)c1csc(-c2sccc2Br)n1 was read as Pf growth 96h 171%, Pf growth 48h 488%, HCV inhibitor 12%, Cycloheximide cs 51*, AMA1 RON2 block 11% and Shiga toxin inh 54*.
For O=C(Nc1nc2c(s1)CCCC2)c1ccc(N2C(=O)CCC2=O)cc1 the results were Pf growth 96h 52%, Pf growth 48h 42%, HCV inhibitor -14%, Cycloheximide cs 38*, AMA1 RON2 block 14% and Shiga toxin inh 72*.
For COc1ccc(N2CCN(c3cncc(C)n3)CC2)cc1 the results were AMA1 RON2 block 4%.
`O=c1oc(-c2cccnc2)nc2ccccc12` gave Pf growth 96h 109%, Pf growth 48h -10%, HCV inhibitor 6%, Cycloheximide cs -2, AMA1 RON2 block -6% and Shiga toxin inh -1.
For COC(=O)Cc1ccc(NC(=O)c2ccc(Br)o2)cc1 the results were Pf growth 96h 0%, Pf growth 48h 99%, HCV inhibitor inconclusive, Cycloheximide cs 35*, AMA1 RON2 block -4% and Shiga toxin inh 71*.
CC(C)C[C@H](NC(=O)CNC(=O)[C@@H]1CCCN1C(=O)[C@H](CCCNC(=N)N)NC(=O)[C@H](CC(=O)O)NC(=O)[C@@H](NC(=O)[C@H](CC(N)=O)NC(=O)[C@@H](NC(=O)[C@H](CC(=O)O)NC(=O)CNC(=O)[C@@H](NC(=O)[C@@H](NC(=O)[C@H](C)NC(=O)[C@@H](N)CCC(N)=O)[C@@H](C)O)C(C)C)C(C)C)[C@@H](C)O)C(=O)N[C@@H](CC(C)C)C(=O)N[C@@H](CC(=O)O)C(=O)N[C@@H](CC(C)C)C(=O)N[C@@H](CCCCN)C(=O)O was read as Cycloheximide cs -3 and Shiga toxin inh 8.
For Cc1ccc(NC(=O)COC(=O)c2ccc(-n3cccn3)cc2)cc1C the results were Pf growth 96h 6%, Pf growth 48h 14%, HCV inhibitor -6% and AMA1 RON2 block -10%.
Screening O=C(Cc1ccc(Br)cc1)NC1CCN(Cc2ccccc2)CC1 returned Pf growth 96h -22%, Pf growth 48h -12%, HCV inhibitor 10µM*, Cycloheximide cs -6, AMA1 RON2 block 8% and Shiga toxin inh -16.
For O=C(NC(=S)Nc1nc2ccccc2s1)c1cccs1 the results were Pf growth 96h -22%, Pf growth 48h 224%, HCV inhibitor -11%, Cycloheximide cs 82*, AMA1 RON2 block 71% and Shiga toxin inh 74*.
For O=C(CN1C(=O)c2ccccc2S1(=O)=O)Nc1ccon1 the results were Pf growth 96h -11%, Pf growth 48h 13%, HCV inhibitor 20% and AMA1 RON2 block 2%.
`O=C(Nc1cccs1)Nc1c(F)c(F)cc(F)c1F` gave Pf growth 96h 4.7µM*, Pf growth 48h inconclusive, HCV inhibitor 32%, Cycloheximide cs 2, AMA1 RON2 block 2% and Shiga toxin inh -6.
COCn1c(COc2ccc3ccccc3c2)nc2ccccc21 was read as Pf growth 96h 13%, Pf growth 48h 122%, HCV inhibitor -23%, Cycloheximide cs 22*, AMA1 RON2 block 3% and Shiga toxin inh 77*.
Screening COc1cc(C=O)ccc1OC(=O)c1ccc(C(C)C)cc1 returned Pf growth 96h 9%, Pf growth 48h 102%, HCV inhibitor 30%, Cycloheximide cs 35*, AMA1 RON2 block 0% and Shiga toxin inh 34.
Screening CCOC(=O)c1[nH]nc(C(=O)c2ccc(Br)cc2)c1O returned Pf growth 96h 15%, Pf growth 48h 0%, HCV inhibitor 13%, Cycloheximide cs 14, AMA1 RON2 block 1% and Shiga toxin inh 63*.
`CC(=O)Oc1ccc(/C=N/NC(=S)Nc2ccccc2)cc1` gave Pf growth 96h 13%, Pf growth 48h 157%, HCV inhibitor -4%, Cycloheximide cs 53*, AMA1 RON2 block 32% and Shiga toxin inh 35.
Screening COc1ccc(CCN2CC(C(=O)NCC3(O)CCCCC3)CCC2=O)cc1 (configuration not stated) returned Pf growth 96h -25%, Pf growth 48h 9%, Cycloheximide cs -3, AMA1 RON2 block -14% and Shiga toxin inh -11.
CC(Sc1ncccn1)C(=O)N1CCc2ccccc21 (configuration not stated) was read as Pf growth 96h -1%, Pf growth 48h inconclusive, HCV inhibitor 12% and AMA1 RON2 block -13%.
COc1ccc2cc3c(N)nn(C(=O)c4ccccc4Cl)c3nc2c1 was read as Pf growth 96h inconclusive, Pf growth 48h 8.3µM*, HCV inhibitor inconclusive, Cycloheximide cs -1, AMA1 RON2 block 4% and Shiga toxin inh -16.
Screening CC(=O)NNC(=S)NC(=O)c1ccc(C)cc1 returned Pf growth 96h inconclusive, Pf growth 48h 11%, HCV inhibitor 7%, Cycloheximide cs -2, AMA1 RON2 block 102% and Shiga toxin inh 5.
`O=[N+]([O-])c1cnc2nc(-c3ccncc3)nn2c1O` gave Pf growth 96h 59%, Pf growth 48h 37%, HCV inhibitor 8%, Cycloheximide cs -3, AMA1 RON2 block 42% and Shiga toxin inh -23.
For COc1cccc(C(=O)n2c(SC)nc3cc4c(cc32)OCCO4)c1 the results were Pf growth 96h 33%, Pf growth 48h 34%, HCV inhibitor 15%, Cycloheximide cs 17*, AMA1 RON2 block -10% and Shiga toxin inh 40.
O=C(Cn1cc(S(=O)(=O)Cc2cccc(F)c2)c2ccccc21)N1CCOCC1 was read as Pf growth 96h -17%, Pf growth 48h -13%, HCV inhibitor 13%, Cycloheximide cs -2, AMA1 RON2 block 11% and Shiga toxin inh -1.
Screening CCCCNC(=O)Nc1c(C(=O)OCC)[nH]c2ccccc12 returned Pf growth 96h 8.3µM*, Pf growth 48h 6%, HCV inhibitor 24%, Cycloheximide cs -1, AMA1 RON2 block 1% and Shiga toxin inh 10.
For COc1cc(C2NC(=O)NC(C)=C2C(=O)OC2CCCCC2)cc(Cl)c1O (configuration not stated) the results were Pf growth 96h 46%, Pf growth 48h -30%, HCV inhibitor 17%, Cycloheximide cs 8, AMA1 RON2 block 32% and Shiga toxin inh 7.
CC1=NN(c2ccc(C(=O)O)cc2)C(=O)/C1=C\c1ccc(OC(=O)c2cccs2)cc1 was read as Pf growth 96h 5%, Pf growth 48h 92%, HCV inhibitor 5%, Cycloheximide cs 16*, AMA1 RON2 block 10% and Shiga toxin inh 39.
Screening O=c1c(-c2ccccc2)nnc2sc(COc3ccc(Br)cc3)nn12 returned Pf growth 96h 1%, Pf growth 48h 9%, HCV inhibitor 5%, Cycloheximide cs -1, AMA1 RON2 block -14% and Shiga toxin inh -4.

Assay outcomes deposited in PubChem by National Center for Advancing Translational Sciences (NCATS).
